Pf growth 96h: P. falciparum growth inhibition at 96 hour, primary screen for plastid delayed-death inhibitors; P. falciparum luciferase reporter growth, 96 h; AID 504834; 320,000 tested, 6.9% active; Potency, µM (highest dose often 28.7 µM), without a hit: at the highest dose activity change, negative = inhibition, hits mostly inhibitors; note: potency is the fitted concentration of half-maximal effect; % is set by controls: 0 for no effect and ±100 for the full control effect
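Erythrocytes infected with luciferase-expressing P. falciparum were dispensed at 2% hematocrit and 0.05% parasitemia (final), then incubated with compounds 96 hours at 37 C in 5% CO2. Luminescence after detection reagent addition reported growth.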
HCMV inh: inhibitors of human cytomegalovirus | activity change, negative = inhibition, % at 57.5 µM | 410,000 tested, 4.5% active | HFF cells, HCMV-luciferase reporter, 72 h; stronger effect = lower value; in the data active = activity change below about -60%; inconclusive = no clear call, values can overlap the other calls; inactive = above about -39%; note: % is set by controls: 0 for no effect and ±100 for the full control effect
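Screen run at 2 compound doses on HFFs infected with reporter HCMV, MOI 1 PFU/cell. Luciferase activity from cell lysates at 72 h post infection gave inhibition relative to buffer-only and Salinomycin wells.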
Shiga toxin inh: Shiga toxin inhibition; Vero cells, Shiga toxin protein synthesis inhibition reporter; inhibition, % at 38.7 µM; 290,000 tested, 9.2% active; in the data active = inhibition mostly above about 28%, no sharp cut-off; inactive = mostly below about 43%; note: 0% is about no effect
Cycloheximide cs: affects cycloheximide protein synthesis inhibition readout, counter-screen; cell reporter, cycloheximide protein synthesis inhibition counterscreen; max response, %; 300,000 tested, 12% active; in the data active = max response mostly above about 13%, no sharp cut-off; inactive = mostly below about 14%; note: read at 38.3 µM for the half of the compounds with a filed dose; 0% is about no effect
Pf growth 48h: inhibits P. falciparum growth in the first generation, 48 h. 310,000 tested, 5.9% active. AID 504832. P. falciparum luciferase growth in erythrocytes, 48 h. Potency, µM (series often up to 28.7 µM), without a hit: top-dose activity change, negative = inhibition, actives largely listed as inhibitors; note: potency is the fitted concentration of half-maximal effect; % is set by controls: 0 for no effect and ±100 for the full control effect
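First compound was added to culture medium, then infected red cells at 0.1% parasitemia and 2% hematocrit (final). After incubation at 37 C under 5% CO2, luciferase detection reagent was dispensed and light output recorded.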
HCV inhibitor: HCV inhibition; Huh7.5.1 HCVcc-Cre infection, luciferase reporter, 44 h; Potency, µM (highest dose often 41.8 µM), for inactives: at the highest dose activity change, negative = inhibition, actives largely listed as inhibitors; 340,000 tested, 3.4% active; note: potency is the fitted concentration of half-maximal effect; % is set by controls: 0 for no effect and ±100 for the full control effect
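Whole-lifecycle infectious HCVcc-Cre system; cells 1,000/well, compound then virus (~0.5 moi) added 4 h after plating, 44 h culture. Luciferase read 15 sec following 15 min substrate incubation, room temp.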
Active calls of the source: *; ? = inconclusive; / = not tested or not shown; [ ] = remark or other dose. Shown are actives, neighbours in structure and some others; about 21% of the full set was active somewhere. Unless noted, calls come from the whole dose curve; as a rule, active = well fitted inhibition curve with a large enough effect; inconclusive = small, poorly fitted or top-dose-only effect, or another doubt; inactive = no such curve, though single readings can be large or run the other way.

SMILES	Pf growth 96h	HCMV inh	Shiga toxin inh	Cycloheximide cs	Pf growth 48h	HCV inhibitor
O=C(Nc1ccccc1Cl)NC1(C(=O)NCCCN2CCOCC2)CCCCC1	?	-62*	15	-3	9%	15%
Cc1noc(C)c1COc1ccccc1C(=O)NC(C)c1ccc(Cl)cc1 (stereo unspecified)	5.2µM*	-13	/	/	13µM*	?
N#C/C(=C/c1ccc(Br)s1)C(=O)NCCc1c[nH]c2ccccc12	7%	-16	-11	-1	24%	-22%
COc1ccc(OCc2cc(C(=O)N(Cc3nccn3C)C(C)C)no2)c2ccccc12	-3%	93	47*	43*	-15%	?
C/C(=N/Nc1ccc([N+](=O)[O-])cc1)c1c[nH]c2ccccc12	?	75	34*	27*	1%	?
CSc1nsc(SCC(=O)N2CCc3ccccc32)n1	0%	-38	22	7	?	0%
COc1ccc2oc(C(=O)N3CCN(S(=O)(=O)c4cccc([N+](=O)[O-])c4)CC3)c(C)c2c1	8.3µM*	-67*	5	-2	?	4%
COc1ccc(NC(=O)CSc2ccccn2)cc1OC	20%	9	29	19	13%	5%
CCCCCCN1C[C@@H](n2cc(COC(=O)c3ccccc3)nn2)[C@H](O)C[C@@H]1c1ccccc1	/	-103*	/	/	/	/
CNC(=O)C1CCC(Cn2c(=O)c3sccc3n(CC(=O)Nc3cc(C)cc(C)c3)c2=O)CC1 (stereo unspecified)	/	3	/	/	/	/
CCc1nn(CC(=O)NC(C)CC)c(=O)c2cc3occc3n12 (stereo unspecified)	/	-3	/	/	/	/
COCCNC(=O)C(NC(=O)C1CCCCC1)C12CC3CC(CC(C3)C1)C2 (stereo unspecified)	1.5µM*	4	-19	-6	?	13%
COc1ccccc1C(=O)NCCC(=O)Nc1nc2ccccc2[nH]1	16%	74	/	/	3%	?
O=C(OCC(O)COc1ccccc1)c1ccc([N+](=O)[O-])cc1 (stereo unspecified)	14%	-16	3	-1	19%	3%
C(=C\c1nccc2c1[nH]c1ccccc12)/c1ccccc1	2.6µM*	82	85*	33*	1.9µM*	?
CCOc1cccc(C2c3c(oc4ccc(F)cc4c3=O)C(=O)N2CCOC)c1 (stereo unspecified)	/	-25	/	/	/	/
O=C(CS(=O)(=O)c1ccc(Cl)cc1)Nc1nnc(-c2cccs2)o1	4%	-7	0	3	-13%	17%
CCOc1ccccc1C1CC(=O)NC(SCC)=C1C#N (stereo unspecified)	/	12	14	-2	-10%	-18%
Cc1c(CNCCc2ccc(S(N)(=O)=O)cc2)c(C(=O)O)c(C)n1Cc1ccc(Cl)cc1	/	19	/	/	/	/
COCc1cc(CN2CCCC(C(=O)Nc3cccc(-n4cnnn4)c3)C2)ccc1OC (stereo unspecified)	/	24	/	/	/	/
O=C(NCCc1ccccc1)C(=O)NCC(c1cccnc1)N1CCN(c2ccc(F)cc2)CC1 (stereo unspecified)	/	-24	/	/	/	/
COc1cc(C(=O)N(Cc2ccccc2)c2cccc(C)c2)ccc1OC(F)F	13µM*	-6	-4	7	?	/
CCN(CC)CCOC(=O)c1cc(Cl)c(N)cc1OC	68%	-21	/	/	33%	4.5µM*
CCOC(=O)c1c(C)[nH]c(C(=O)COC(=O)c2ccc(O)cc2O)c1C	83%	-15	18	19*	24%	?
COc1ccc(CNCC(O)(c2ccccc2)c2ccc(F)cc2)cc1 (stereo unspecified)	?	?	24	6	5.2µM*	8%
SMILES	Pf growth 96h	HCMV inh	Shiga toxin inh	Cycloheximide cs	Pf growth 48h	HCV inhibitor
CNC(=S)NNC(=O)c1ccccc1F	21%	?	43	-5	9%	-2%
Cc1nn(-c2ccccc2)nc1C(=O)c1c(C)[nH]n(-c2ccccc2)c1=O	14%	-6	-4	16	-12%	19%
Cn1cccc1Cc1nnc(SCC(=O)Nc2ccccc2F)n1-c1ccc(F)cc1	?	-2	-6	-4	13µM*	-18%
CCOc1ccc(CNC(=S)N/N=C\c2ccc([N+](=O)[O-])cc2)cc1	?	-13	9	12*	13µM*	0%
COc1ccc(CNC(=O)Nc2cccc(C(F)(F)F)c2)cc1OC	-22%	?	17	4	5%	-22%
CC(NC(=O)c1ccc(S(C)(=O)=O)cc1)c1cccc2ccccc12 (stereo unspecified)	21%	14	-3	1	?	-29%

Bioassay records (PubChem BioAssay)
